Results filed as inconclusive are left out. The source made the active and inactive calls. Unless noted, calls follow the shape of the dose curve; as a rule, active = well fitted curve in the direction sought with a large enough effect; inconclusive = small, poorly fitted or top-dose-only effect, or another doubt; inactive = no such curve, though single readings can be large; an effect the other way counts as inactive or inconclusive.
How the values were obtained:
[1] = qHTS assay for small molecule activators of the p53 signaling pathway (AID 651743; active = well fitted activation curve with a large enough effect in the signal ratio, not every such curve was filed as active; the % refers to the signal ratio; also: % of control where 0% means no effect); conditions: HCT-116 p53RE-bla, beta-lactamase FRET ratio, 16 h; activation: hits give high values
How it was run: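 Following 16 hours of compound exposure at 37 C, HCT-116 cells bearing the p53RE-bla reporter were loaded with LiveBLAzer B/G FRET substrate for 2 hours at room temperature and fluorescence intensity was recorded.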

[2] = qHTS assay for environmental chemicals that activate the Aryl hydrocarbon Receptor (AhR) signaling pathway (AID 651777); conditions: 1A2-DRE human hepatoma cells, luciferase, 24 h; activation: hits give high values; also: % of control where 0% means no effect; nearly all actives have a fitted effect of over 15% in size
How it was run: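 Luminescence read-out: One-Glo added for 30 min at RT after 24 hr compound treatment (37 C, 5% CO2) of human hepatoma cells expressing a DRE/CYP1A2 promoter–luciferase reporter; increased signal indicates AhR activation.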

[3] = target: Peroxisome proliferator-activated receptor alpha (Homo sapiens) (UniProt Q07869); experiment: qHTS assay for small molecule agonists of the peroxisome proliferator-activated receptor alpha (PPARalpha) signaling pathway (AID 651778); conditions: PathHunter PPARalpha complementation, chemiluminescence, 6 h; hits give high values; also: % of control where 0% means no effect
How it was run: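 Enzyme-fragment complementation assay in which ligand-bound PPARalpha translocates and forms an active enzyme that generates chemiluminescence. Cells were plated overnight, exposed to compound for 6 hr at 37 C, and then given detection reagent for 60 min at room temperature.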

[4] = qHTS assay for small molecule agonists of the antioxidant response element (ARE) signaling pathway measured by Nrf2-dependant transcriptional activity (AID 720636; active = well fitted curve in the direction sought with a large enough effect in the repeat runs; an effect the other way counts as inactive or inconclusive;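 also: HepG2 cells with an ARE-driven luciferase reporter; % of control where 0% means no effect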)
How it was run: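 HepG2 ARE-luc reporter line, 1% dialyzed FBS; 6 hr attachment at 37 C, compound pinned in, 16 hr at 37 C/5% CO2; ONE-Glo, 30 min RT, luminescence read.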

[5] = qHTS assay for small molecule agonists of the antioxidant response element (ARE) signaling pathway measured by Nrf2-dependant transcriptional activity - cell viability counter screen (AID 720653; active = well fitted curve in the direction sought with a large enough effect in the repeat runs; an effect the other way counts as inactive or inconclusive; also: % is scaled to controls: 0 for no effect and ±100 for the full control effect); conditions: ARE-bla HepG2 viability, CellTiter-Glo ATP luminescence, 16 h; max response: hits give low values
How it was run: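 ARE-bla HepG2 cells treated with compounds for 16 h at 37C; this counter screen measures viability as intracellular ATP by CellTiter-Glo luminescence after 30 min at room temperature.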

[6] = qHTS Assay for Identifying Gametocytocidal Compounds (AID 743244);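 also: % is scaled to controls: 0 for no effect and ±100 for the full control effect; actives lower the fluorescent signal which means gametocytes are killed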; conditions: P. falciparum 3D7 stage III-V gametocytes, alamarBlue, 72 h; max response: hits give low values
How it was run: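 P. falciparum 3D7 stage III–V gametocytes (20,000 cells/well) were exposed to compounds for 72 h at 37 °C, 5% CO2. AlamarBlue was then added for 24 h; decreased resorufin fluorescence (Ex 525/Em 598 nm) indicated loss of viability.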

[7] = qHTS assay for cell viability of HEK293 cells (AID 743288); conditions: ATP luminescence (CellTiter-Glo), 18 h; max response: hits give low values; also: % is scaled to controls: 0 for no effect and ±100 for the full control effect; nearly all actives have a fitted effect of over 50% in size
How it was run: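 HEK293, 18 h, 37 C, ATP luminescence. Cells at 2,000/well were allowed at least 5 h to settle before dosing; CellTiter-Glo developed 30 min at RT.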

[8] = qHTS assay for cell viability of the p53RE-bla HCT-116 cell line (AID 743292); also: % is scaled to controls: 0 for no effect and ±100 for the full control effect; nearly all actives have a fitted effect of over 55% in size
How it was run: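 Luminescent ATP quantitation (CellTiter-Glo) served as the viability read-out; reagent was added after 16 h compound exposure at 37 C and read after 30 min at room temperature. Cells: p53RE-bla HCT-116, 4,000 per well.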

[9] = Drug repurposing screens with cells derived from glioblastoma tumor samples (AID 1345199); conditions: GBM patient neurospheres viability, ATP luminescence, 48 h; Potency: tumour line A; series mostly up to 45.9 µM; also: % is scaled to controls: 0 for no effect and ±100 for the full control effect; nearly all actives have a fitted effect of over 40% in size
How it was run: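 Primary testing used CD133+ neurospheres from four GBM patients, seven concentrations, 48 h exposure and ATP-based viability; confirmation added three slower-growing patient lines.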

[10] = target: Nuclear receptor subfamily 1 group I member 2 (Rattus norvegicus) (UniProt Q9R1A7); experiment: qHTS assay for small molecule activators of the rat pregnane X receptor (rPXR) signaling pathway (AID 651751; call rule not given here; also: 0% is about no effect); conditions: rPXR reporter cells, luciferase (One-Glo), 24 h
[11] = qHTS assay for small molecule activators of the human pregnane X receptor (PXR) signaling pathway (AID 720659; call rule not given here; also: 0% is about no effect)
[12] = system: Zika virus NS2B-NS3 protease (unlinked complex); experiment: Primary screen GU Rhodamine qHTS for Zika virus inhibitors: Unlinked NS2B-NS3 protease assay (AID 1347159); also: % is scaled to controls: 0 for no effect and ±100 for the full control effect; nearly all actives have a fitted effect of over 60% in size
How it was run: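 Percent inhibition came from the 15-min rise in Rhodamine110 fluorescence (1.5 microM substrate, ~15% conversion), normalized to no-inhibitor and no-enzyme wells and Hill-fitted. Unlinked protease, 25 nM, pH 8.0 Tris buffer; compounds up to 114 microM, 15-min preincubation.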

[13] = target: Calcium and integrin-binding protein 1 (Homo sapiens) (UniProt Q99828); experiment: Primary qHTS for Identification of Calcium Integrin Binding Protein 1 (CIB1) Competitor (AID 1508620);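 also: GST tagged CIB1 binding a fluorescein labelled alphaIIb integrin peptide tracer; top concentration of the series differs between compounds; % is scaled to controls: 0 for no effect and ±100 for the full control effect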
How it was run: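 Fluorescence polarization competition: GST-tagged CIB1 (1 uM final) preincubated with compound 15 min at room temperature, then FITC-labelled alphaIIb peptide (100 nM final) added. After 15 min at room temperature, polarization read at Ex 480/Em 540.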

[14] = target: Glutathione peroxidase 1 (Homo sapiens) (UniProt P07203); experiment: Primary qHTS Assay for Inhibitors of Recombinant Selenoprotein Glutathione Peroxidase 1 (GPX1) (AID 1845191); also: % is scaled to controls: 0 for no effect and ±100 for the full control effect; nearly all actives have a fitted effect of over 65% in size
How it was run: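 GR-coupled readout: NADPH consumption tracked by fluorescence, ex 340/em 450 nm, at t=0 and after 15 min at RT. Final mix 10 nM GPX1, 1 mM GSH, 0.5 mM CHP, 0.5 mM NADPH, 100 nM GR, 0.01% BSA, following 30 min enzyme–compound preincubation.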

[15] = target: Phospholipid hydroperoxide glutathione peroxidase GPX4 (Homo sapiens) (UniProt P36969); experiment: Primary qHTS Assay for Inhibitors of Recombinant Selenoprotein Glutathione Peroxidase 4 (GPX4) (AID 1845192); also: % is scaled to controls: 0 for no effect and ±100 for the full control effect; nearly all actives have a fitted effect of over 65% in size
How it was run: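 Steps: GPX4 plus compound, 30 min RT; add GR/GSH/NADPH master mix; start with cumene hydroperoxide; read 340/450 nm fluorescence at 0 and 15 min. Finals were 200 nM GPX4, 1 mM GSH, 0.5 mM CHP, 0.5 mM NADPH, 100 nM GR.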

[16] = target: Luciferin 4-monooxygenase (Photinus pyralis) (UniProt P08659); experiment: Primary firefly luciferase (FLuc) qHTS assay for identification of artifact compounds. (AID 1845220); conditions: outcome: dose series up to 54.1 µM unless noted;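 also: plate controls were DMSO vehicle for no effect and no enzyme for full effect; nearly all actives have a fitted effect of over 60% in size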
How it was run: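 Enzymatic FLuc inhibition assay: compounds pre-exposed to luciferin/ATP (10 uM each) for 15 min, then purified P. pyralis enzyme at 10 nM added. Read-out: luminescence at 5 min.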

[17] = Primary fluorescence-based thiol-reactive (MSTI) qHTS assay for identification of artifact compounds. (AID 1845221);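 also: thiol-reactive compounds lower the probe fluorescence signal; nearly all actives have a fitted effect of over 65% in size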
How it was run: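 qHTS titration of compound; 4 uM MSTI, PBS pH 7.4, 2% DMSO; 1 h RT, dark; fluorescence 525/598 nm; normalized to Acetyl-MSTI and MSTI; 4-parameter Hill fit.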

[18] = system: Nanoluciferase (engineered Oplophorus gracilirostris luciferase); experiment: Primary Nanoluciferase (NLuc) qHTS assay for identification of artifact compounds. (AID 1845222);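 also: NLuc secreted into diluted conditioned medium of S16 cells; 0% = DMSO and -100% = no enzyme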
How it was run: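 S16 cell supernatant NLuc, 1:55; cpds qHTS; 15 min RT dark; Nano-Glo substrate 1:100, 5 min; luminescence; Hill fit of % inhibition.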

C33A = experiment: Primary qHTS to identify gynecologic anti-cancer compounds using libraries of approved drugs and bioactive compounds (AID 1345084); conditions: Gynecologic cancer cell panel viability, ATPlite luminescence, 48 h; series mostly up to 57.5 µM; also: % is scaled to controls: 0 for no effect and ±100 for the full control effect; nearly all actives have a fitted effect of over 55% in size
How it was run: (§1)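 Cells, 1,000 per well, were allowed to settle for 16 h at 37 C before compound addition. Five concentrations were tested for 48 h, and viability was read by ATPlite luminescence after 15 min at room temperature.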

CAOV3 = experiment: as above; conditions: Gynecologic cancer cell panel viability, ATPlite luminescence, 48 h; series mostly up to 57.5 µM
How it was run: as §1

CASKI = experiment: as above; conditions: Gynecologic cancer cell panel viability, ATPlite luminescence, 48 h; series mostly up to 57.5 µM
How it was run: as §1

Es-2 = experiment: as above; conditions: Gynecologic cancer cell panel viability, ATPlite luminescence, 48 h; series mostly up to 57.5 µM
How it was run: as §1

HeLa = experiment: as above; conditions: Gynecologic cancer cell panel viability, ATPlite luminescence, 48 h; series mostly up to 57.5 µM
How it was run: as §1

Hek293T = experiment: as above; conditions: Gynecologic cancer cell panel viability, ATPlite luminescence, 48 h, control line for the selectivity index; series mostly up to 57.5 µM
How it was run: as §1

JEG-3 = experiment: as above; conditions: Gynecologic cancer cell panel viability, ATPlite luminescence, 48 h; series mostly up to 57.5 µM
How it was run: as §1

OV90 = experiment: as above; conditions: Gynecologic cancer cell panel viability, ATPlite luminescence, 48 h; series mostly up to 57.5 µM
How it was run: as §1

PA-1 = experiment: as above; conditions: Gynecologic cancer cell panel viability, ATPlite luminescence, 48 h; series mostly up to 57.5 µM
How it was run: as §1

Tov-21-G = experiment: as above; conditions: Gynecologic cancer cell panel viability, ATPlite luminescence, 48 h; series mostly up to 57.5 µM
How it was run: as §1

Tov112D = experiment: as above; conditions: Gynecologic cancer cell panel viability, ATPlite luminescence, 48 h; series mostly up to 57.5 µM
How it was run: as §1

Chain of Peroxisome proliferator-activated receptor alpha (Homo sapiens) (Q07869 whole entry, looked up, the tested form may be a part): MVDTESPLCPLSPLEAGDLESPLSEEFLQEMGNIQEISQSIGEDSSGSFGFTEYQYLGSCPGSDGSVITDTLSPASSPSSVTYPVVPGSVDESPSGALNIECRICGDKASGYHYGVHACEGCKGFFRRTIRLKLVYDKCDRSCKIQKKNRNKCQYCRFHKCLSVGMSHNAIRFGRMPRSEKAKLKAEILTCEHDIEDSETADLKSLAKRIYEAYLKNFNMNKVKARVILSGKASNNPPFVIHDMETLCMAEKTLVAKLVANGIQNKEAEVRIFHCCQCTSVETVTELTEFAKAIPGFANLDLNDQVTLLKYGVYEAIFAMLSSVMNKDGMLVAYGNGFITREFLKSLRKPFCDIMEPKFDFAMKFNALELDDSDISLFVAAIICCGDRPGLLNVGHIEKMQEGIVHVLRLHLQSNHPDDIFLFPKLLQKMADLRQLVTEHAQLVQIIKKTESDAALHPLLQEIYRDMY
Chain of Calcium and integrin-binding protein 1 (Homo sapiens) (Q99828 whole entry, looked up): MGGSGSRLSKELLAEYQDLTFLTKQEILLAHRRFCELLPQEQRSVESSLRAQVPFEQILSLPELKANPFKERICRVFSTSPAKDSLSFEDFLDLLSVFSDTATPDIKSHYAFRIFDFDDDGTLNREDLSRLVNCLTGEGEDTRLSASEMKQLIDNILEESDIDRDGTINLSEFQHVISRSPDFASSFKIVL
Chain of Glutathione peroxidase 1 (Homo sapiens) (P07203 whole entry, looked up): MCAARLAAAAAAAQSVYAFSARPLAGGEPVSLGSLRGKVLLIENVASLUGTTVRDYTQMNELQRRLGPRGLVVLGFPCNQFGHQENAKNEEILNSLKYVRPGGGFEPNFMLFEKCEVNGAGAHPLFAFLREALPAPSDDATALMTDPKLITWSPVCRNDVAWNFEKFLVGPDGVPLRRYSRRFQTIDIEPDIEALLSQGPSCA
Chain of Nuclear receptor subfamily 1 group I member 2 (Rattus norvegicus) (Q9R1A7 whole entry, looked up): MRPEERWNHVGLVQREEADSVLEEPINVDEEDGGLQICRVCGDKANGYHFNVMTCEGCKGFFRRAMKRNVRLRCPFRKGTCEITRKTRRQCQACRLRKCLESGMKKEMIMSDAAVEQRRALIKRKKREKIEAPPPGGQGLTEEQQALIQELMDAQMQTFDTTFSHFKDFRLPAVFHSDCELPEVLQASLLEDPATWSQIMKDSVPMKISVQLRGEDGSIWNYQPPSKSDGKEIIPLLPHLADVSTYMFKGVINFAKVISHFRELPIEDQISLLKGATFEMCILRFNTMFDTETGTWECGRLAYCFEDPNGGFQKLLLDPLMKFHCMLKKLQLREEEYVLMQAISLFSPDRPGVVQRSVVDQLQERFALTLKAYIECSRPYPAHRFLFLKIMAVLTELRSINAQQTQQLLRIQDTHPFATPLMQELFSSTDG
Chain of Phospholipid hydroperoxide glutathione peroxidase GPX4 (Homo sapiens) (P36969 whole entry, looked up): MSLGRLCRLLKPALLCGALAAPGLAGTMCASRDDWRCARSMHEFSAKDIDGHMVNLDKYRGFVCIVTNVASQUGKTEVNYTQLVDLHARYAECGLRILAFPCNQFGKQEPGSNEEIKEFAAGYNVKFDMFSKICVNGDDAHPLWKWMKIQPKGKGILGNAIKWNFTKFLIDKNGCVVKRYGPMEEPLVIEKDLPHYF

C[C@]12CC[C@H]3[C@@H](CCC4=CC(=O)CC[C@@]43C)[C@@H]1CC[C@H]2O
inactive: activation [1] 0.0688% | activation [2] -2.33% | max response [3] -2.25% | Potency [4] | max response [5] 1.08% | max response [6] -4.18% | max response [7] -7.89% | outcome [8] | Potency [9] | max response [10] 3.9% | outcome [11]

C[C@@H](CN1CCC(n2c(=O)[nH]c3cc(Br)ccc32)CC1)NC(=O)[C@@H]1C[C@H]1c1ccccc1
inactive: Potency [12] | Potency [13] | Potency [14] | Potency [15] | outcome [16] | Potency [17] | Potency [18] | Potency (C33A) | Potency (CAOV3) | Potency (CASKI) | Potency (Es-2) | Potency (HeLa) | Potency (Hek293T) | Potency (JEG-3) | Potency (OV90) | Potency (PA-1) | Potency (Tov-21-G) | Potency (Tov112D)

From PubChem BioAssay (NCATS)
